# Results as given in PubChem BioAssay (NCATS).
# Several values for one entry are separate records, joined by “and”; a condition that tells them apart may be missing. Equal values may be shown once. Inconclusive results are not listed. More than one record can exist for a structure, and the calls need not agree. Values without a mark were called inactive. Activity calls are given as the source filed them. Calls follow the shape of the dose curve; as a rule, active = well fitted activation curve with a large enough effect; inconclusive = small, poorly fitted or top-dose-only effect; inactive = no such curve, though single readings can be large or run the other way. Non-standard residues stand in square brackets, D forms with d. Residues, ends and D or L forms follow the SMILES beside them. pGlu = O=C1CC[C@@H](C(=O)O)N1
# Target: Cellular tumor antigen p53 (Homo sapiens) (UniProt P04637)
# Assay: Primary qHTS for small molecule compounds that upregulate eGFP-tagged delta133p53alpha (in N-terminal) cells. (AID 2060322); also: nearly all actives have a fitted effect of over 75% in size;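 as to activation: cells pre-induced with doxycycline then dosed without doxycycline; series mostly up to about 56 µM; 0% = DMSO vehicle and 100% = reference activator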
# Conditions: NCI-H358 eGFP-delta133p53alpha fluorescence, 24 h; activation: hits give high values
# From the text: Assay Development and Screening Technology
# National Center for Advancing Translational Sciences (NCATS),
# National Institute of Health (NIH), Rockville, Maryland
# Cellular senescence (CS) is one of the hallmarks of aging and age-related diseases. Senescent cells are characterized by an irreversible growth arrest, an increase in senescence-associated beta-galactosidase (SA-beta-gal) activity and p16INK4a expression, an activation of the DNA damage response pathways, and the emergence of a senescence-associated secretory phenotype (SASP).
# Delta133p53alpha, a human/primate-specific p53 protein isoform, delays or inhibits the induction of CS and SASP in various types of human cells, including progeria-derived fibroblasts, primary normal astrocytes, and CD8+ T lymphocytes. Induction of delta133p53alpha with small molecule compounds may provide therapeutic opportunities for inhibition of senescence/SASP-associated pathologies in progeria syndromes, astrocyte-mediated neuroprotection in neurodegenerative diseases, and possibly prevention and treatment of a wider range of senescence- and aging-associated diseases.
# Here we report the development and validation of a cell-based quantitative high throughput screening (qHTS) assay in 1,536-well format. This qHTS assay uses the NCI-H358 cell line with doxycycline-inducible expression of enhanced green fluorescent protein (eGFP)-tagged delta133p53alpha, which allows efficient and highly quantitative measurement of the protein levels.
# PROTOCOL TABLE (as described by Inglese J, Shamu CE and Guy RK. 2007)
# SEQUENCE No. (e.g., 1, 2, 3, etc.); […] (e.g., Cells, Incubation, Reagent, etc.); VALUE; DESCRIPTION.
# 1; Cells; 4uL; 800 doxycycline treated cells / well in doxycycline-free media, 1536-well black, clear-bottom low base Aurora microplates.
# 2; Compounds; 23 nL; Kalypsis pin tool (Wako) equipped with 1536-well pin heads, 5-azacytidine positive control.
# 3; Incubation; 24 hr; 37C, 5% CO2; 95% relative humidity.
# 4; Aspiration; 1x; BioTek EL406 washer dispenser (Agilent).
# 5; Fixing; 3.5% paraformaldehyde, BioTek EL406 washer dispenser (Agilent).
# 6; Washing; 1x PBS; BioTek EL406 washer dispenser (Agilent).
# 7; Nuclei staining; 1:1000 dilution of Hoechst 33342 (Thermofisher), BioTek EL406 washer dispenser (Agilent).
# 8; Incubation; 20 min; in the dark at room temperature.
# 9; Washing; 2x, 1x PBS (ThermoFisher), BioTek EL406 washer dispenser (Agilent).
# 10; Reagent; 10 uL; 1x PBS per well, sealed with clear adhesive tape.
# NOTES (numbers refer to sequence numbers above).
# 1. NCI-H358 cells expressing eGFP-tagged delta133p53alpha were grown in T75 culture flasks and treated with doxycycline for 24h, at 10 ng/ml for eGFP-D133p53a cells (N-terminal cell) and 100 ng/ml for D133p53a-eGFP cells (C-terminal cells). Cells were trypsinized, counted using a Counted 3 Automated Cell Counter (Thermo Fisher), and diluted to a concentration of 200,000 cells/ml. A Multidrop Combi Reagent Dispenser (ThermoFisher) was used to dispense 800 cells/well in […] of doxycycline-free media, into 1536-well black/clear bottom low base plates (AuroraMicroplates).
# 2. After plating cells, 23 nl of compound library, DMSO vehicle control or positive control (5-azacytidine) were transferred by Pin Tool (Wako). The plate map layout was the same for each plate: (column 1) non-doxycycline treated cells + DMSO vehicle control; (column 2) doxycycline treated cells + DMSO vehicle control baseline; (column 3) doxycycline treated cells + positive control 57.5 uM final concentration 5-azacytidine; (column 4) doxycycline treated cells + serial dilution of 5-azacytidine, 16-point 1:2 titration spanning 1.8 nM to […] final concentration; (columns 5-48) doxycycline treated cells + titration of library compounds.
# 3. Cells were incubated at 37 °C, 5 % CO2, 95% RH with breathable metal lid for 24h.
# 4-10. […] After two washes, 10 ul of 1X PBS (Thermo Fisher) was dispensed to each well. Clear adhesive plate seals (VWR) were applied and plates stored at 4 °C.
# 11. […]
# Potency is read from the fitted curve at half-maximal effect.
# Chain of Cellular tumor antigen p53 (Homo sapiens) (P04637 whole entry, looked up): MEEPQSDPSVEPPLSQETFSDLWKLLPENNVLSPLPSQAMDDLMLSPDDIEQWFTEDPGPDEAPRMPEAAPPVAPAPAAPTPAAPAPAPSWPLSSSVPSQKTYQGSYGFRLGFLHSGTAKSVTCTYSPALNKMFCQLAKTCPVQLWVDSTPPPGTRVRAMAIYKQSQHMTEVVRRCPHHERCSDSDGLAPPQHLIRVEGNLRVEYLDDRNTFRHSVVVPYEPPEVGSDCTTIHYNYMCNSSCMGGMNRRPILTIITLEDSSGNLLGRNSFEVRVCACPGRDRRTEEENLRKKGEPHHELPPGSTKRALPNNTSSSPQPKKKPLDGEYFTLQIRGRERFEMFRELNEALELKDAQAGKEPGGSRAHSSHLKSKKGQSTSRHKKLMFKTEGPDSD
Structure (SMILES),activation,Potency
Cc1ccc(NC(=O)c2ccc(CN3CCN(C)CC3)cc2)cc1Nc1nccc(-c2cccnc2)n1,-19.4% and -18.4% and -2.86%,–
COc1ccc(NC(=O)c2ccc(-c3ccc(C(=N)N)cc3C)cc2)cc1N1CCN(C)CC1,8.11%,–
CC(C)NC[C@@H](O)COc1ccc(CC(N)=O)cc1,-20.9%,–
Cc1cccc(C(=O)NCN2CCN(c3ccccc3C#N)CC2)c1,-16.7%,–
O=C(CCc1ccncc1)NNC(=O)N1Cc2ccccc2Oc2ccc(Cl)cc21,-9.58%,–
C=C1C(=O)O[C@@H]2/C=C(\CO)CC/C=C(/C=O)C[C@H](O)[C@@H]12,–,26.9 µM (active)
C=C[C@@](C)(O)CC/C=C(\C)C(=O)O[C@@H]1[C@@H]2O[C@]2(C)[C@H]2[C@H](O[C@@H]3O[C@H](CO)[C@@H](O)[C@H](O)[C@H]3O)OC=C[C@@]12O,-3.57%,–
CC(=O)NC1C(OC(C)(C)C2CCC3(C)C=C(C4CCC5C4(C)CC(O)C4OC(C(C)(C)O)CCC45C)CCC3O2)OC(CO)C(O)C1O (stereo not given),-3.05%,–
CS(=O)(=O)N1CCC(NC(=O)c2[nH]ncc2NC(=O)c2c(Cl)cccc2Cl)CC1,–,3.01 µM (active)
C[C@@H]1C(=O)O[C@H](C)[C@H]1C[C@@H](O)[C@](C)(O)[C@H]1CC[C@@]2(O)C3=CC(=O)[C@@H]4C[C@@H](O)[C@@H](O)C[C@]4(C)C3CC[C@]12C (stereo not given in full),-5.36%,–
O=C(NCC(=O)N1CCCC1)Nc1ccc2cnccc2c1,7.14%,–
CC(CCO)CCC1C2(C)CCCC(C)(C)C2CC[C@@]1(C)O (stereo not given in full),18.3%,–
Cc1nc(N)nc(N)c1-c1ccc(Cl)c(Cl)c1,2.82%,–
Oc1ccc(C(O)CNCCCCCCNCC(O)c2ccc(O)c(O)c2)cc1O (stereo not given),2.82%,–
C[C@@H]1O[C@@H](O[C@H]2[C@@H]3C=CO[C@@H](O[C@@H]4O[C@H](CO)[C@@H](O)[C@H](O)[C@H]4O)[C@@H]3[C@@]3(CO)O[C@@H]23)[C@H](O)[C@H](O)[C@H]1OC(=O)/C=C/c1ccc(O)cc1,-25.2%,–
CCNC(=O)[C@@H]1CCCN1C(=O)[C@H](CCCN=C(N)N)NC(=O)[C@H](CC(C)C)NC(=O)CNC(=O)[C@H](Cc1ccc(O)cc1)NC(=O)[C@H](CO)NC(=O)[C@H](Cc1c[nH]c2ccccc12)NC(=O)[C@H](Cc1cnc[nH]1)NC(=O)[C@@H]1CCC(=O)N1 ([pGlu]HWSYGLRP-NHEt),5.86%,–
CC(C)=CCCC1(C)Oc2cc3c(c4c2C2C(O4)C(C)(O)CCC21)CN(C(CCC(=O)O)C(=O)O)C3=O (stereo not given),-3.05%,–
CC(C)C(N)C(=O)OCCOCn1cnc2c(=O)[nH]c(N)nc21 (stereo not given),8.93%,–
CCC[C@@]1(CCc2ccccc2)CC(O)=C([C@H](CC)c2cccc(NS(=O)(=O)c3ccc(C(F)(F)F)cn3)c2)C(=O)O1,-3.82%,–
COC(=O)[C@]12C(=O)C(C)=C(O)[C@@]1(C)C(C)=CC1[C@@]34CC[C@@H](OC(C)=O)C(C)(C)C3[C@H](C[C@]12C)OC4=O (stereo not given in full),2.29%,–

Structure (SMILES),activation,Potency
CCCNC(=O)Nc1ccc(Oc2ncnc3cc(OC)c(OC)cc23)cc1Cl,17.1%,26.9 µM (active)
CO[C@@H]1[C@]2(O)C(=O)N3/C=C\C(C)(C)c4[nH]c5ccccc5c4/C=C\3C(=O)N2[C@]23[C@H](CO)C(C)(C)N2c2ccccc2[C@]13O,8.4%,–
COc1cc(SC)ccc1C(=O)N1CCC(Cc2ccccc2)CC1,14.6%,–
Cn1c(=O)c2nc(/C=C/c3cccc(Cl)c3)n(C)c2n(C)c1=O,-2.33%,–
Cc1noc(C)c1-c1cc(O)cc(C(O)c2ccccc2)c1 (stereo not given),10.1%,–
CC(C)(C)OC(=O)N[C@H]1CCCCCC=C[C@@H]2C[C@@]2(C(=O)NS(=O)(=O)C2CC2)NC(=O)[C@@H]2C[C@@H](OC(=O)N3Cc4cccc(F)c4C3)CN2C1=O,5.4%,–
CC(=O)C1=C(O)C=C2Oc3c(C(C)=O)c(O)c(C)c(O)c3C2(C)C1=O (stereo not given),47.4%,–
O=C(O)P(=O)(O)O,-13%,–
O=C(O)C1CCCN(CCC=C(c2ccccc2)c2ccccc2)C1 (stereo not given),-10.3%,–
Cc1ccc(-c2c(C(=O)CCl)n(CCCO)c3ncnc(N)c23)cc1,–,12 µM (active)
NC(=O)Nc1sc(-c2ccc(F)cc2)cc1C(N)=O,-16.3%,–
CC(=O)OC1C(C)C2C(OC3OC(CO)C(O)C(O)C3O)OC=C(C(=O)O)C2C1OC(=O)c1ccccc1 (stereo not given),5.34%,–
Nc1nc(-n2cc(C(=O)O)c(=O)c3cc(F)c(N4CC(O)C4)c(Cl)c32)c(F)cc1F,13%,–
CC(=O)OCC(=O)[C@@]1(O)CC[C@H]2[C@@H]3CCC4=CC(=O)C=C[C@]4(C)[C@@]3(F)[C@@H](O)C[C@@]21C,-10.7%,–
COc1cc(Nc2nc3ccccc3nc2NS(=O)(=O)c2ccc(NC(=O)c3ccc(OC)c(C)c3)cc2)cc(OC)c1,-18.6%,–
CC(C)CCCC(C)N (stereo not given),0.565%,–
CC[C@@H]1C(=O)N(C)c2cnc(Nc3ccc(C(=O)NC4CCN(C)CC4)cc3OC)nc2N1C1CCCC1,7.53%,–
COc1ccc(/C=C2\COc3ccc(C)cc3C2=O)cc1O,-71.5%,–
Cc1cc(OCCCS(C)(=O)=O)cc(C)c1-c1cccc(COc2ccc3c(c2)OC[C@H]3CC(=O)O)c1,5.3%,–
